Publication PMC12820563, “FoxP3 forms a head-to-head dimer in vivo and stabilizes its multimerization on adjacent microsatellites”
Whole data set: some 16,000 sequences, median “rpm ratio (pull-down/input)” near 0.94, cut for the highest 2% near 1.7. This is one part of a sample in which the highest values are shown more often than they occur.

Target: T1, MBP-FoxP1dN (Mus musculus, UniProt P58462 326-579)
T1 sequence: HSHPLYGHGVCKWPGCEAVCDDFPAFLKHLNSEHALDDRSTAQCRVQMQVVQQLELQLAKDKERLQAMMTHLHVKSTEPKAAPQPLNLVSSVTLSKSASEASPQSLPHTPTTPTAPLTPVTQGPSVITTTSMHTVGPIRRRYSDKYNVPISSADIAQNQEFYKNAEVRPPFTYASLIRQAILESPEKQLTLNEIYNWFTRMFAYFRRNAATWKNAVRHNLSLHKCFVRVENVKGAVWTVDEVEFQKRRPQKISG
Experiment: PD-seq (MBP pull-down with sequencing); 20 mM Tris-HCl pH 7.5, 100 mM NaCl, 1.5 mM MgCl2, 0.4 uM protein, 0.1 uM dsDNA library, 30 min, room temperature, amylose pull-down; high values mean tight binding
Details: protein: recombinant; tags: His6-MBP; chain copies: 2; dsDNA, one strand shown
Summary of the method: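 Binding is the reads-per-million enrichment of pull-down relative to input, pooled across replicates. For this, 0.4 µM His6-MBP-tagged mouse FoxP3 or FoxP1 fragment lacking the N-terminus, made in E. coli, was incubated with 0.1 µM Klenow-filled double-stranded degenerate DNA library for 30 min at room temperature in Tris pH 7.5 buffer with NaCl and MgCl2. Complexes bound to amylose resin were washed three times before proteinase K released the DNA for PCR barcoding and Illumina sequencing.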

Row | Sequence | binding signal
1 | GATGATTGTTCTCCCAGCTGATGAATTTGTTTTATCGAGTAAACAAATTTTCCTAATCTTTCTGTTCAAGCGCCATCTAC | 1.78 RPM ratio (pull-down/input)
2 | GATGATTGTTCTCCCAGCTGATGAATTGTTAGTATCGAGTAAACAAATTTTCCTAATCTTTCTGTTCAAGCGCCATCTAC | 1.76 RPM ratio (pull-down/input)
3 | GATGATTGTTCTCCCAGCTGATGAATTACAGTACTCGAGTAAACAAATTTTCCTAATCTTTCTGTTCAAGCGCCATCTAC | 1.06 RPM ratio (pull-down/input)
4 | GATGATTGTTCTCCCAGCTGATGAATTCGGTAGATCGAGTAAACAAATTTTCCTAATCTTTCTGTTCAAGCGCCATCTAC | 0.874 RPM ratio (pull-down/input)
5 | GATGATTGTTCTCCCAGCTGATGAATTGTTTGTATCGAGTAAACAAATTTTCCTAATCTTTCTGTTCAAGCGCCATCTAC | 2.64 RPM ratio (pull-down/input)
6 | GATGATTGTTCTCCCAGCTGATGAATTTTGATATTCGAGTAAACAAATTTTCCTAATCTTTCTGTTCAAGCGCCATCTAC | 1.19 RPM ratio (pull-down/input)
7 | GATGATTGTTCTCCCAGCTGATGAATTGTTTATTTCGAGTAAACAAATTTTCCTAATCTTTCTGTTCAAGCGCCATCTAC | 2.77 RPM ratio (pull-down/input)
8 | GATGATTGTTCTCCCAGCTGATGAATTGAGGTCCTCGAGTAAACAAATTTTCCTAATCTTTCTGTTCAAGCGCCATCTAC | 0.772 RPM ratio (pull-down/input)
9 | GATGATTGTTCTCCCAGCTGATGAATTGACTACATCGAGTAAACAAATTTTCCTAATCTTTCTGTTCAAGCGCCATCTAC | 1.22 RPM ratio (pull-down/input)
10 | GATGATTGTTCTCCCAGCTGATGAATTATCGTCGTCGAGTAAACAAATTTTCCTAATCTTTCTGTTCAAGCGCCATCTAC | 0.884 RPM ratio (pull-down/input)
11 | GATGATTGTTCTCCCAGCTGATGAATTAAATGTTTCGAGTAAACAAATTTTCCTAATCTTTCTGTTCAAGCGCCATCTAC | 1.3 RPM ratio (pull-down/input)
12 | GATGATTGTTCTCCCAGCTGATGAATTTTTGCAATCGAGTAAACAAATTTTCCTAATCTTTCTGTTCAAGCGCCATCTAC | 1.26 RPM ratio (pull-down/input)
13 | GATGATTGTTCTCCCAGCTGATGAATTGTCACATTCGAGTAAACAAATTTTCCTAATCTTTCTGTTCAAGCGCCATCTAC | 1.2 RPM ratio (pull-down/input)
14 | GATGATTGTTCTCCCAGCTGATGAATTGCCTAAGTCGAGTAAACAAATTTTCCTAATCTTTCTGTTCAAGCGCCATCTAC | 0.889 RPM ratio (pull-down/input)
15 | GATGATTGTTCTCCCAGCTGATGAATTTATCCCTTCGAGTAAACAAATTTTCCTAATCTTTCTGTTCAAGCGCCATCTAC | 1.05 RPM ratio (pull-down/input)
16 | GATGATTGTTCTCCCAGCTGATGAATTATATATTTCGAGTAAACAAATTTTCCTAATCTTTCTGTTCAAGCGCCATCTAC | 1.06 RPM ratio (pull-down/input)

Row | Sequence | binding signal
17 | GATGATTGTTCTCCCAGCTGATGAATTTGACTATTCGAGTAAACAAATTTTCCTAATCTTTCTGTTCAAGCGCCATCTAC | 0.903 RPM ratio (pull-down/input)
18 | GATGATTGTTCTCCCAGCTGATGAATTCGTCTTGTCGAGTAAACAAATTTTCCTAATCTTTCTGTTCAAGCGCCATCTAC | 0.827 RPM ratio (pull-down/input)
19 | GATGATTGTTCTCCCAGCTGATGAATTTGGTATTTCGAGTAAACAAATTTTCCTAATCTTTCTGTTCAAGCGCCATCTAC | 1.07 RPM ratio (pull-down/input)
20 | GATGATTGTTCTCCCAGCTGATGAATTCGGAGCATCGAGTAAACAAATTTTCCTAATCTTTCTGTTCAAGCGCCATCTAC | 1 RPM ratio (pull-down/input)
21 | GATGATTGTTCTCCCAGCTGATGAATTTTTGCATTCGAGTAAACAAATTTTCCTAATCTTTCTGTTCAAGCGCCATCTAC | 1.48 RPM ratio (pull-down/input)
22 | GATGATTGTTCTCCCAGCTGATGAATTATTGTTATCGAGTAAACAAATTTTCCTAATCTTTCTGTTCAAGCGCCATCTAC | 2.83 RPM ratio (pull-down/input)
23 | GATGATTGTTCTCCCAGCTGATGAATTCCTTCTCTCGAGTAAACAAATTTTCCTAATCTTTCTGTTCAAGCGCCATCTAC | 0.736 RPM ratio (pull-down/input)
24 | GATGATTGTTCTCCCAGCTGATGAATTTTATTACTCGAGTAAACAAATTTTCCTAATCTTTCTGTTCAAGCGCCATCTAC | 1.01 RPM ratio (pull-down/input)
25 | GATGATTGTTCTCCCAGCTGATGAATTATTCTTATCGAGTAAACAAATTTTCCTAATCTTTCTGTTCAAGCGCCATCTAC | 1.08 RPM ratio (pull-down/input)
26 | GATGATTGTTCTCCCAGCTGATGAATTTGATCCATCGAGTAAACAAATTTTCCTAATCTTTCTGTTCAAGCGCCATCTAC | 0.928 RPM ratio (pull-down/input)
27 | GATGATTGTTCTCCCAGCTGATGAATTCAAGATCTCGAGTAAACAAATTTTCCTAATCTTTCTGTTCAAGCGCCATCTAC | 0.814 RPM ratio (pull-down/input)
28 | GATGATTGTTCTCCCAGCTGATGAATTCTCAACCTCGAGTAAACAAATTTTCCTAATCTTTCTGTTCAAGCGCCATCTAC | 0.795 RPM ratio (pull-down/input)
29 | GATGATTGTTCTCCCAGCTGATGAATTTGGCGTCTCGAGTAAACAAATTTTCCTAATCTTTCTGTTCAAGCGCCATCTAC | 0.85 RPM ratio (pull-down/input)
30 | GATGATTGTTCTCCCAGCTGATGAATTGCGTACGTCGAGTAAACAAATTTTCCTAATCTTTCTGTTCAAGCGCCATCTAC | 1.1 RPM ratio (pull-down/input)
31 | GATGATTGTTCTCCCAGCTGATGAATTGCGTACCTCGAGTAAACAAATTTTCCTAATCTTTCTGTTCAAGCGCCATCTAC | 1.09 RPM ratio (pull-down/input)
32 | GATGATTGTTCTCCCAGCTGATGAATTGGTATTATCGAGTAAACAAATTTTCCTAATCTTTCTGTTCAAGCGCCATCTAC | 1.9 RPM ratio (pull-down/input)
